Compound activity: PubChem, National Center for Advancing Translational Sciences (NCATS)
VDR inh: vitamin D3 receptor (human) inhibition. P11473. VDR-SRC2-3 peptide fluorescence polarization, 2 h. Potency, µM, without a hit: max response, negative = inhibition, usual class: inhibitors. actives 0.93% (n = 400,000). AID 504847
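Inhibition of the VDR/SRC2-3 peptide interaction is quantified by fluorescence polarization. Compounds (23 nl, pintool) incubate with the reagents for 2 hours at ambient room temperature.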
DT40 TDP1 no CPT: qHTS for Inhibitors of human tyrosyl-DNA phosphodiesterase 1 (TDP1): qHTS in cells in absence of CPT. Potency, µM (doses to about 46.2 µM), without a hit: at the highest dose activity change, negative = growth inhibition, most hits filed as inhibitors. DT40 Tdp1-/- hTDP1 cells, no CPT, ATP luminescence, 48 h. actives 15% (n = 420,000); also: nearly all actives have a fitted effect of over 55% in size
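Seeded 400 DT40-hTDP1 cells/well (vehicle DMSO, no 20 nM CPT); pinned compounds; ≥48 hr at 37 °C; CellTiter-Glo luminescence as viability measure.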
TDP1 block: inhibitors of human tyrosyl-DNA phosphodiesterase TDP1 | Q9NUW8 | recombinant TDP1, AlphaScreen DNA substrate cleavage | Potency, µM (titrated, usually from 130 µM), for the others: at the highest dose activity change, negative = inhibition, usual class: inhibitors | actives 0.28% (n = 350,000); also: nearly all actives have a fitted effect of over 40% in size
Target sequence (Q9NUW8 whole entry, looked up): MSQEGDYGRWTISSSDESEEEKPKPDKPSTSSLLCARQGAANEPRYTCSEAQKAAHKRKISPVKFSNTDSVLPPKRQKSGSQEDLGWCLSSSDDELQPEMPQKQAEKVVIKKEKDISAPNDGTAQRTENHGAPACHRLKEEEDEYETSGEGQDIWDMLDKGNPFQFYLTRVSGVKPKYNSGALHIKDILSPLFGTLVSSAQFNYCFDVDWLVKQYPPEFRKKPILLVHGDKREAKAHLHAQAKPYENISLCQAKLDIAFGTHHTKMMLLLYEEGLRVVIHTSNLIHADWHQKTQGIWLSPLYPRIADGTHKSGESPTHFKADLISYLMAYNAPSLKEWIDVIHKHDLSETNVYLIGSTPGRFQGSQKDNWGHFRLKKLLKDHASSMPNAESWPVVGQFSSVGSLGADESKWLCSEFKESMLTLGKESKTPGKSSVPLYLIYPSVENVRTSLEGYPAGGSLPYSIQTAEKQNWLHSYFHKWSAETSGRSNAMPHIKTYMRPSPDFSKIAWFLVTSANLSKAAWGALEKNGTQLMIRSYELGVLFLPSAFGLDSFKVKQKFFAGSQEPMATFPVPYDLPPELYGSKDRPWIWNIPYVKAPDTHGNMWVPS
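Compounds were preincubated with Tdp1 (1 nM final) for 15 min at room temperature before substrate (15 nM final) started a 5 min reaction; beads (10 ug/ml final) were then added for 10 min before AlphaScreen detection.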
PLK1 PBD inh: inhibitors of human PLK1 polo-box domain binding | P53350 | Plk1 PBD binding of FITC phosphopeptide, fluorescence polarization | Potency, µM, inactives show max response, negative = inhibition, most hits filed as inhibitors | actives 2.8% (n = 360,000); also: series mostly up to about 57 µM; nearly all actives have a fitted effect of over 65% in size
TDP1 cell CPT: growth inhibition of DT40 Tdp1-/-;hTDP1 cells with camptothecin (screen for TDP1 inhibitors); chicken DT40 Tdp1-/-;hTDP1 cells + 20 nM CPT, ATP luminescence, 48 h; Potency, µM (doses to about 46.2 µM), for the others: top-dose activity change, negative = growth inhibition, usual class: inhibitors; actives 12% (n = 420,000); AID 686979; also: nearly all actives have a fitted effect of over 55% in size
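Chicken DT40 Tdp1-/- cells stably complemented with human TDP1 were seeded at 400 cells/well in medium containing 20 nM camptothecin, exposed to pin-transferred compounds, and grown at 37 °C for at least 48 hr. Viability was read as ATP luminescence.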
KAT2A inh: blocks human GCN5L2 histone acetyltransferase | Q92830 | GCN5L2 HAT assay, ThioGlo1 CoA-SH fluorescence | Potency, µM (titrated, usually from 58.9 µM), without a hit: at the top dose activity change, negative = inhibition, actives largely listed as inhibitors | actives 0.21% (n = 390,000) | AID 504327
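Compounds, pin-transferred from DMSO stocks, meet 20nM GCN5L2 for 15 min before the reaction begins with H3(1-25) peptide (75uM) and acetyl-CoA (70uM). Thiol-reactive ThioGlo1 reports CoA release over 20 min at room temperature.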
* marks the source's active call; other numbers are inactive results; [ ] = remark or other dose. A selection: hits, their analogues and other compounds. The true share with any hit is near 18%. Calls follow the shape of the dose curve; as a rule, active = well fitted curve in the direction sought with a large enough effect; inconclusive = small, poorly fitted or top-dose-only effect, or another doubt; inactive = no such curve, though single readings can be large; an effect the other way counts as inactive or inconclusive. % is scaled to controls: 0 for no effect and ±100 for the full control effect; potency is read from the fitted curve at half-maximal effect.

CCOC(=O)[C@]12Cc3cc(Cl)ccc3[C@H]1N(C1CCCCC1)C(=O)c1cc(OC)ccc12 was read as DT40 TDP1 no CPT 0.517µM*, PLK1 PBD inh 2.12µM* and TDP1 cell CPT 0.517µM*.
Screening COc1ccc2c(c1OC)CN1CCc3cc4c(cc3C1C2)OCO4 (stereo not given) returned VDR inh 4.1%, DT40 TDP1 no CPT inconclusive, PLK1 PBD inh -19.2%, TDP1 cell CPT 20.6µM* and KAT2A inh -1.3%.
Screening CN1CCN(c2cc3c(cc2F)c(=O)c(C(=O)O)cn3-c2ccc(F)cc2)CC1 returned VDR inh 9.0%, DT40 TDP1 no CPT 23.7µM*, TDP1 block 6.4%, TDP1 cell CPT 10.6µM* and KAT2A inh inconclusive.
`COC(=O)COc1ccc(Cl)cc1Cl` gave VDR inh -0.9%, DT40 TDP1 no CPT 12.3%, TDP1 block 8.9%[56.1 µM], TDP1 cell CPT 4.7% and KAT2A inh 1.2%.
For COc1ccc(CNCCc2c[nH]c3ccccc23)c(OC)c1OC the results were VDR inh 7.3%, DT40 TDP1 no CPT 11.6µM*, PLK1 PBD inh 7.0%, TDP1 cell CPT 16.4µM* and KAT2A inh -4.0%.
COC(=O)c1ccc(C(c2c(C)[nH][nH]c2=O)c2c(C)[nH][nH]c2=O)cc1 was read as VDR inh inconclusive, DT40 TDP1 no CPT -27.8%, PLK1 PBD inh 21.2µM*, TDP1 cell CPT -10.0% and KAT2A inh -7.5%.
For C[C@@H]1C[C@H](C)C[C@H](C)[C@@H](O)CC(=O)O[C@H]([C@H]2CCC[C@H]2C(=O)O)C/C=C/C=C(/C#N)[C@H](O)[C@@H](C)C1 the results were VDR inh inconclusive, TDP1 block 7.5% and KAT2A inh 20.1%.
CN(C(=O)Cc1ccc(Cl)c(Cl)c1)[C@H](CN1CCCC1)c1cccc(N=C=S)c1 was read as VDR inh -3.5%, DT40 TDP1 no CPT 13.3µM*, TDP1 block 14.3%, TDP1 cell CPT 11.9µM* and KAT2A inh -13.8%.
For CNc1ccc(C(=O)CC(O)CCC(C)C2OC(=O)CC(O)CC(=O)CC(O)CC(O)CC(O)CC(O)CC3(O)CC(O)C(C(=O)OC)C(CC(O[C@@H]4OC(C)C(O)C(N)C4O)/C=C/C=C/C=C/C=C/C=C/C=C/C=C/C2C)O3)cc1 (stereo not given in full) the results were VDR inh -24.8%, TDP1 block 5.7%[56.1 µM] and KAT2A inh -5.2%.
C[C@]12CC[C@H](O)C[C@H]1CC[C@@H]1[C@@H]2CC[C@]2(C)[C@@H](c3ccc(=O)oc3)C[C@H]3O[C@]132 was read as DT40 TDP1 no CPT 15µM* and TDP1 cell CPT inconclusive.
Screening CCOC(=O)c1c(N)n(CCCOC(=O)c2ccco2)c2nc3ccccc3nc12 returned VDR inh -8.8%, DT40 TDP1 no CPT 13µM*, TDP1 block 4.8%, PLK1 PBD inh -15.3%, TDP1 cell CPT 11.6µM* and KAT2A inh -9.1%.
Screening O=C1NC(=O)C(=Cc2ccc(OCCOc3ccc([N+](=O)[O-])cc3)cc2)C(=O)N1 returned VDR inh 50.1µM*, DT40 TDP1 no CPT inconclusive, TDP1 block 0.5%, PLK1 PBD inh 2.67µM*, TDP1 cell CPT inconclusive and KAT2A inh -19.8%.
`CCCn1c(=O)c2[nH]c(C3CCCC3)nc2n(CCCOC(=O)c2ccc(S(=O)(=O)F)cc2)c1=O` gave VDR inh -5.1%, TDP1 block 12.3%[56.1 µM] and KAT2A inh 3.6%.
Screening Cc1nn(Cc2ccccc2)c(Cl)c1C(=O)NC1CCCc2ccccc21 (stereo not given) returned VDR inh -10.6%, DT40 TDP1 no CPT 20.6µM*, TDP1 block -0.6%, PLK1 PBD inh -20.2%, TDP1 cell CPT inconclusive and KAT2A inh -3.2%.
COc1ccc2cc1Oc1ccc(cc1)C[C@H]1c3cc(c(OC)cc3CCN1C)Oc1c(OC)c(OC)cc3c1[C@@H](C2)N(C)CC3 was read as VDR inh 7.9%, DT40 TDP1 no CPT 23.1µM*, TDP1 block 3.7%, PLK1 PBD inh -1.4%, TDP1 cell CPT inconclusive and KAT2A inh -2.5%.
For CNCCc1nc(N)n[nH]1 the results were VDR inh 0.3%, DT40 TDP1 no CPT 23.0%, TDP1 block -0.5%, PLK1 PBD inh 1.7%, TDP1 cell CPT -6.3% and KAT2A inh -5.8%.
`COc1ccc2cc1Oc1ccc(cc1)CC1c3cc(c(OC)cc3CCN1C)Oc1c(OC)c(OC)cc3c1C(C2)N(C)CC3` (stereo not given) gave VDR inh -4.1%, DT40 TDP1 no CPT 3.66µM*, TDP1 block 15.2%[56.1 µM], TDP1 cell CPT 3.66µM* and KAT2A inh 1.5%.
For COc1ccc([C@H]2C[C@@H](O)[C@H](n3cc(COC(=O)c4ccccc4)nn3)CN2Cc2cccs2)cc1 the results were DT40 TDP1 no CPT -14.3%, PLK1 PBD inh -2.3% and TDP1 cell CPT -4.7%.
`Cn1cc(C2=C(c3cn(C4CCN(Cc5ccccn5)CC4)c4ccccc34)C(=O)NC2=O)c2ccccc21` gave DT40 TDP1 no CPT -5.3% and TDP1 cell CPT 4.9%.
`CC(=O)OC1CC[C@@]2(C)C(=CC(=O)C3C4CCC(OC(C)=O)[C@@]4(C)CCC32)C1` (stereo not given in full) gave VDR inh -12.0%, DT40 TDP1 no CPT inconclusive, PLK1 PBD inh 0.5% and TDP1 cell CPT -12.9%.
Screening CCSc1nnc(NC(=O)c2cccn(Cc3ccccc3Cl)c2=O)s1 returned VDR inh -6.4%, DT40 TDP1 no CPT 10.7%, TDP1 block 1.1%, TDP1 cell CPT 1.9% and KAT2A inh 10.1%.
CC(C)N(CC(O)c1cccc([N+](=O)[O-])c1)C(C)C (stereo not given) was read as VDR inh -12.9%, DT40 TDP1 no CPT -13.3%, TDP1 block 3.0%, PLK1 PBD inh -1.4%, TDP1 cell CPT 5.8% and KAT2A inh -6.4%.
`COc1cccc(-n2c(SCC(=O)c3ccc(Cl)cc3)nc3c([nH]c4ccccc43)c2=O)c1` gave VDR inh -6.1%, DT40 TDP1 no CPT 4.11µM*, TDP1 block 0.0%, TDP1 cell CPT 3.66µM* and KAT2A inh -0.9%.
`C=C(C)C1CCC(C)=CC1c1c(OC)cc(C)cc1OC` (stereo not given) gave VDR inh 7.6%, TDP1 block inconclusive and KAT2A inh -0.2%.
C=C(C)CCl was read as TDP1 block 18.3%.
Screening Cc1cc(C)nc(NS(=O)(=O)c2ccc(N=Cc3c(O)n(C)c(=O)n(C)c3=O)cc2)n1 returned VDR inh -3.1%, DT40 TDP1 no CPT -7.6%, TDP1 block -8.1%, PLK1 PBD inh -1.4%, TDP1 cell CPT -1.3% and KAT2A inh -2.9%.
Screening CC1O[C@@H](O[C@@H]2C(O)C[C@H](O[C@@H]3C(O)C[C@@H](OC4CC[C@@]5(C)C6CC[C@]7(C)C(C8=CC(=O)OC8)CC[C@@]7(O)C6CC[C@@H]5C4)OC3C)OC2C)CC(O)[C@H]1O (stereo not given in full) returned VDR inh 0.8%, DT40 TDP1 no CPT 0.731µM*, TDP1 block -5.1%[56.1 µM], TDP1 cell CPT 1.03µM* and KAT2A inh -16.3%.
O=C(Cl)/C=C/C(=O)Cl was read as TDP1 block 3.1%.
